IDH1 R132H inh – blocks human mutant IDH1 R132H enzyme; O75874; IDH1-R132H enzyme, NADPH consumption, diaphorase/resazurin fluorescence; Potency, µM (highest dose often 76.6 µM), without a hit: top-dose activity change, negative = inhibition, hits mostly inhibitors; hit rate 0.093% among 390,000; active means well fitted inhibition curve with a large enough effect; inconclusive means small, poorly fitted or top-dose-only effect; inactive means no such curve, though single readings can be large or run the other way; further: potency means the concentration at half of the fitted maximal effect; on the % scale 0 is the no-effect control and ±100 the full control effect; nearly all actives have a fitted effect of over 65% in size
Target sequence (O75874 whole entry R132H, stated change not applied): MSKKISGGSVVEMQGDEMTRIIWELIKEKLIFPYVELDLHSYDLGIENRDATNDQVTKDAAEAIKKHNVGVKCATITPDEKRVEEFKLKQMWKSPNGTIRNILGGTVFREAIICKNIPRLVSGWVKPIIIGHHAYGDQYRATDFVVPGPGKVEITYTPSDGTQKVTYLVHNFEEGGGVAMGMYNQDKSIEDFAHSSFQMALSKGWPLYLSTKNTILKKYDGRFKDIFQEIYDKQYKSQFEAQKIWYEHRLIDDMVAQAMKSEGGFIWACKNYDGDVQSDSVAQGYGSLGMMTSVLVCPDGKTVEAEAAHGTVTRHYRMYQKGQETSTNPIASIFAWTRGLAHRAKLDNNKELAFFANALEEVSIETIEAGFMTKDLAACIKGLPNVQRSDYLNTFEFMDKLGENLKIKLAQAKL
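IDH1-R132H (0.5 ug/mL dispensed) in pH 7.5 Tris buffer was preincubated 30 min with compound, then given a substrate mix of 0.016 mM NADPH and 2 mM alpha-KG for 80 min at room temperature; remaining NADPH was read by diaphorase/resazurin fluorescence.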
Menin-MLL FL inh – displaces fluorescein MLL peptide from human menin | Fluorescence polarization, fluorescein-MLL peptide displacement from menin | FP activity change, % at 61.4 µM | 290,000 tested, under 10 active | AID 1766; active means well fitted curve in the direction sought with a large enough effect in the polarisation, not every such curve was filed as active; inconclusive means small, poorly fitted or top-dose-only effect, or effect the other way, or a change in a side signal; inactive means no such curve, though single readings can be large or run the other way; the % refers to the polarisation; further: % of control where 0% means no effect
CXXC DNA block – inhibitors of human MLL CXXC domain-DNA interaction. Q03164. MLL-CXXC / FITC-HOXA9 DNA fluorescence polarization. Potency, µM (highest dose often 115 µM), for the others: at the highest dose activity change, negative = inhibition, usual class: inhibitors. hit rate 0.037% among 290,000. AID 2662; active means well fitted inhibition curve with a large enough effect in the polarisation, with a control signal flat, not every such curve was filed as active; inconclusive means small, poorly fitted or top-dose-only effect, or effect the other way, or a change in a side signal; inactive means no such curve, though single readings can be large or run the other way; the % refers to the polarisation; further: potency means the concentration at half of the fitted maximal effect
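Fluorescence polarization: 7 uM MLL-CXXC (stock) preincubated 5 min with compounds, then 50 nM fluorescein-HOX-A9 DNA (stock) added; 30 min ambient. Buffer 50 mM Tris-HCl pH 7.5, 50 mM NaCl, 1 mM DTT, 0.05% BSA.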
Menin MLL FP TR – displaces Texas Red mutant MLL peptide from human menin; hit rate 0.23% among 270,000; Menin + Texas Red MLL mutant peptide, fluorescence polarization; Potency, µM (titrated, usually from 61.6 µM), inactives show at the highest dose FP activity change, negative = inhibition, actives largely listed as inhibitors; O00255; active means well fitted inhibition curve with a large enough effect in the polarisation, with a control signal flat, not every such curve was filed as active; inconclusive means small, poorly fitted or top-dose-only effect, or effect the other way, or a change in a side signal; inactive means no such curve, though single readings can be large or run the other way; the % refers to the polarisation; further: potency means the concentration at half of the fitted maximal effect; % of control where 0% means no effect
pAkt inh – blocks phosphorylation of Akt; Neuro2A IGF-stimulated pAkt S473 HTRF, 20 min; stronger effect = lower value; activity change, % for hits at 50 µM; hit rate 0.32% among 360,000; in the data active means activity change below about -80%; inconclusive means mostly about -51% to -80%; further: on the % scale 0 is the no-effect control and ±100 the full control effect
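Neuro2A cells (4,500/well, DMEM with 0.5% FBS) were treated with compound at a single 50 µM final concentration, stimulated with 6 nM IGF for 20 min at 37 °C, and lysed. Phospho-Akt Ser473 was read by HTRF as 665/615 ratio ×10^4.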
LDHA block – blocks human lactate dehydrogenase A; purified LDHA, NADH/diaphorase-resazurin fluorescence; stronger effect = lower value; activity change, % (values are at about 110 or 230 µM); hit rate 0.15% among 480,000; in the data active means activity change below about -30%; inconclusive means mostly about -25% to -30%;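 further: plate controls were DMSO wells for no effect and wells without enzyme for full effect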
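Human LDH5 at 2 nM final in Tris HCl pH 7.4 with 0.06 mM NADH and 0.2 mM pyruvate, reacted 5 minutes at room temperature. Remaining NADH coupled via diaphorase/resazurin; resorufin fluorescence read at 0 and 20 minutes, normalized to enzyme-free and DMSO wells.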
Starred values were filed as active, the others as inactive; ! = not active in a repeat. The list is not random: actives were taken first. Their share in the collection is about 0.54%.

CCCCC(=O)N(C)c1c(CC)nc2c(OCCC)cccn12 was read as pAkt inh inactive and LDHA block -15.
For CCc1nnc(CN2CCC(c3nc4ccccc4s3)CC2)o1 the results were LDHA block -36*.
`Cc1ccc(NC(=O)C2C3CCC(O3)C2C(=O)O)cc1C` (configuration not stated) gave IDH1 R132H inh -10%, Menin-MLL FL inh 1, CXXC DNA block 4%, Menin MLL FP TR -3%, pAkt inh inactive and LDHA block -3.
`CC(=O)Oc1ccc2cc(-c3ccccc3)c(=O)oc2c1` gave IDH1 R132H inh -2%, Menin-MLL FL inh 4, CXXC DNA block 5%, Menin MLL FP TR 41%, pAkt inh inactive and LDHA block -31*!.
CC[C@@H](C)[C@H](CNC)NC[C@@H](Cc1cccc2ccccc12)NCCc1cccc(C(F)(F)F)c1 was read as IDH1 R132H inh 8%, Menin-MLL FL inh 1, CXXC DNA block 127%, Menin MLL FP TR 32µM*, pAkt inh inactive and LDHA block 10.
O=C(CCCOc1ccc(Cl)cc1)Nc1nncs1 was read as IDH1 R132H inh 9%, Menin-MLL FL inh 3, CXXC DNA block -1%, Menin MLL FP TR -8%, pAkt inh -112%* and LDHA block -5.
For C[N+]1=C(/C=C/Nc2ccccc2Cl)C(C)(C)c2ccccc21 the results were IDH1 R132H inh 7%, Menin-MLL FL inh 4, CXXC DNA block 11%, Menin MLL FP TR inconclusive, pAkt inh inactive and LDHA block -1.
For COc1ccccc1N(CC(=O)NC1CCCC1)C(=O)c1csnn1 the results were IDH1 R132H inh 2%, Menin-MLL FL inh 0, CXXC DNA block 2%, Menin MLL FP TR -9%, pAkt inh -121%* and LDHA block -9.
`C=CCN1C(=O)C(O)(CC(=O)c2ccccc2)c2ccccc21` (configuration not stated) gave IDH1 R132H inh 6%, Menin-MLL FL inh 2, CXXC DNA block 0%, Menin MLL FP TR 0%, pAkt inh -109%* and LDHA block -2.
Screening COc1cc(/C=C2\S/C(=N/S(=O)(=O)c3ccc(C)cc3)NC2=O)c([N+](=O)[O-])cc1OC returned IDH1 R132H inh -1%, Menin-MLL FL inh 0, CXXC DNA block inconclusive, Menin MLL FP TR inconclusive and LDHA block 0.
For CC(C)(C)c1csc(NC(=O)c2ccccc2O)n1 the results were IDH1 R132H inh 7%, Menin-MLL FL inh -5, CXXC DNA block -13%, Menin MLL FP TR 61%, pAkt inh inactive and LDHA block 2.
`C=CCn1c(SCC(=O)N2CCCC2=O)nc2sc(CC)cc2c1=O` gave IDH1 R132H inh 0%, pAkt inh inactive and LDHA block -1.
Screening Oc1ccc(Cl)cc1C1=NNC(c2cc(Br)cc3c2OCOC3)C1 (configuration not stated) returned IDH1 R132H inh 1%, Menin-MLL FL inh 14, CXXC DNA block 4%, Menin MLL FP TR 10µM*, pAkt inh inactive and LDHA block -11.
`Cc1cc(N2CCCCCC2)nc2ccc(F)cc12` gave IDH1 R132H inh 2%, pAkt inh -92%* and LDHA block 3.
`Cc1ccccc1-c1nnc(NC(=O)Nc2ccccc2)s1` gave LDHA block 8.
`CCc1nnc(NC(=O)CSc2nnc(-c3ccco3)o2)s1` gave IDH1 R132H inh 17%, Menin-MLL FL inh -1, CXXC DNA block 4%, Menin MLL FP TR -7%, pAkt inh inactive and LDHA block -10.
Screening C=CCn1c(Sc2nnc(C)s2)nc2c1c(=O)[nH]c(=O)n2C returned IDH1 R132H inh -8%, Menin-MLL FL inh -2, CXXC DNA block -2%, Menin MLL FP TR 4%, pAkt inh -124%* and LDHA block -10.
`O=c1c(-c2ccccc2)nc2cnc(Nc3ccccc3)nc2n1C[C@H]1CCCO1` gave Menin-MLL FL inh inconclusive and Menin MLL FP TR 37%.
COc1cc2c(cc1OC)CN(C(=O)/C=C/c1cc(OC)c(OC)c(OC)c1)CC2 was read as IDH1 R132H inh 3%, Menin-MLL FL inh 0, CXXC DNA block inconclusive, Menin MLL FP TR 10µM*, pAkt inh inactive and LDHA block 7.
Screening O=C(c1ccccc1F)N1CCN(C(=O)c2cc(Br)ccc2Cl)CC1 returned LDHA block 17.
For CC(C)c1ccc(N2C(=O)[C@@H]3Cc4ccccc4CN3C2=O)cc1 the results were IDH1 R132H inh 1%, Menin-MLL FL inh 3, CXXC DNA block 7%, Menin MLL FP TR -22%, pAkt inh -108%* and LDHA block 7.
For COC(=O)C1=C(C)C(c2ccc(OC)cc2OC)NC(=O)N1 (configuration not stated) the results were IDH1 R132H inh 4%, Menin-MLL FL inh -2, CXXC DNA block -4%, Menin MLL FP TR 0%, pAkt inh -117%* and LDHA block -2.
`Cc1ccc(NC(=O)CC2CS(=O)(=O)CC2CC(=O)Nc2ccc(C)c(C)c2)cc1C` (configuration not stated) gave IDH1 R132H inh -2%, Menin-MLL FL inh 8, CXXC DNA block 21%, Menin MLL FP TR 24%, pAkt inh -121%* and LDHA block -5.
`CN(C)c1nc(N(C)C)nc(N(C#N)CCOc2ccccc2)n1` gave IDH1 R132H inh 2%, Menin-MLL FL inh -2, CXXC DNA block -1%, Menin MLL FP TR 1%, pAkt inh -111%* and LDHA block -1.
For O=C1CCCC2=C1C(Cc1ccccc1)C1=C(CCCC1=O)O2 the results were IDH1 R132H inh 5%, Menin-MLL FL inh -4, CXXC DNA block 3%, Menin MLL FP TR -16%, pAkt inh -118%* and LDHA block 6.
`CC(C)C(=O)Nc1ccc(Cl)cc1Cl` gave LDHA block 2.
Cc1ccc(NS(=O)(=O)c2ccc(C)c(C(=O)N3CCOCC3)c2)cc1 was read as IDH1 R132H inh 7%, CXXC DNA block 0%, pAkt inh inactive and LDHA block -2.
`Cc1nnc(SCc2c(C(=O)NC(C)c3ccccn3)oc3ccccc23)s1` (configuration not stated) gave LDHA block -2.
For Cc1cc(C)cc(N2C(=O)CCSC23C(=O)N(Cc2ccccc2)c2ccccc23)c1 (configuration not stated) the results were IDH1 R132H inh inconclusive and LDHA block -5.
Screening N#Cc1cn2ncnc2nc1N returned LDHA block -31*.

Source: PubChem BioAssay
